Screening results deposited in PubChem by National Center for Advancing Translational Sciences (NCATS).
D1 antagonist: antagonists of human D1 dopamine receptor; P21728; HEK293 TREx D1 cells, calcium flux, dopamine EC80; active compounds read low; activity change, negative = inhibition, % at 10 µM; 360,000 tested, 3.2% active; AID 504652; in the data active means activity change below about -30%; further: on the % scale 0 is the no-effect control and ±100 the full control effect
Target sequence (P21728 whole entry, looked up): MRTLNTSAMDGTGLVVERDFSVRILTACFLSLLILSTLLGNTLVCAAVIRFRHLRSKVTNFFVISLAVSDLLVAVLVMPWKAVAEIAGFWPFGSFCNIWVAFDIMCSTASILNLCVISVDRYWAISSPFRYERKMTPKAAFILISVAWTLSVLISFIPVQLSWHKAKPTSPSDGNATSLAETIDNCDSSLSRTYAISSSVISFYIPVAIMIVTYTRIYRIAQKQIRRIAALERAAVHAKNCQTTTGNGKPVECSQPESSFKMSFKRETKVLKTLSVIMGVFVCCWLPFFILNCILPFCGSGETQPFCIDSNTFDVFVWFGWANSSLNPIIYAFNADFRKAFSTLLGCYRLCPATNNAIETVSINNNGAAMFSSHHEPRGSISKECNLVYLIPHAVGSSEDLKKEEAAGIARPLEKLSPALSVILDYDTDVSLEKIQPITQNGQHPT
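Cells carrying a force-coupled, tetracycline-inducible human D1 receptor report calcium flux. Each well gets a 10 s baseline, compound with 180 s monitoring, then an EC80 dopamine stimulus with a second 180 s kinetic read.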
D3 ag: agonists of human D3 dopamine receptor; P35462; D3R DiscoveRx beta-arrestin cells, luminescence, 90 min; max activation, %; 410,000 tested, 0.58% active; AID 652048; in the data active means max activation above about 30%; further: 0% is about no effect
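Agonist mode: compounds and dopamine controls were applied to plated cells for 90 min at 37 degrees C after an overnight attachment at 1500 cells/well. Luminescent read-out followed 30 - 60 minutes at room temperature with DiscoveRx detection reagent.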
D1 potentiator: potentiators of human D1 dopamine receptor; AID 504651; potentiation, % at 10 µM; P21728; 360,000 tested, 0.036% active; HEK293 TREx D1 cells, calcium flux, dopamine EC20 potentiation; in the data active means potentiation above about 30%; further: 0% is about no effect
D1 ag: agonists of human D1 dopamine receptor; P21728; HEK293 T-REx D1 cells, calcium flux, agonist mode; activation, % at 2 µM; 360,000 tested, 1% active; AID 504660; in the data active means activation above about 30%; further: 0% is about no effect
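Agonism was scored from calcium flux recorded over 180 s (1 read/s) after pintool compound addition, following a 10-cycle baseline. Cells were inducible force-coupled HEK293 TREx D1, plated overnight at 30 C and loaded with no-wash calcium dye.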
D3 antag: blocks the human D3 dopamine receptor; max response, negative = inhibition, %; P35462; 360,000 tested, 2.5% active; D3R cells, DiscoveRx beta-arrestin luminescence, antagonist mode; active compounds read low; in the data active means max response below about -50%; further: on the % scale 0 is the no-effect control and ±100 the full control effect
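Cells expressing the human receptor were seeded at 1500 cells/well, incubated overnight at 37 degrees C in 5% CO2, then exposed to library compounds with dopamine controls for 90 minutes at 37 degrees C before luminescent detection.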
ERG-DNA inh: inhibitors of human ERG Ets domain-DNA interaction | fluorescence polarization, His-ERG Ets domain / labelled DNA | Potency, µM (doses to about 76.9 µM), for the others: top-dose FP activity, negative = inhibition, actives largely listed as inhibitors | 370,000 tested, 0.028% active | AID 624246; active means well fitted inhibition curve with a large enough effect in the polarisation, with a control signal flat; the % refers to the polarisation;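 further: polarization taken with two DNA probes labelled with fluorescein and Texas red; potency means the concentration at half of the fitted maximal effect; % of control where 0% means no effect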
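His-tagged ERG Ets domain (1 uM in the protein solution; 300mM KCl, 50mM Tris-HCl, 1mM EDTA, 1mM DTT, pH 7.5) received compound, then a probe mix of 5 nM fluorescein-DNA and 100nM Texas-615-DNA. Fluorescence polarization was read for both dyes.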
The depositor's hits bear a star; ! = a repeat was not active. Hits are enriched below; roughly 6.1% of the tested compounds scored in any of these assays.

CC(NC(=O)CN1C(=O)NC2(CCc3ccccc32)C1=O)c1ccc2c(c1)OCCO2 (stereo unspecified) was read as D1 antagonist -42*, D3 ag 10, D1 potentiator -3, D1 ag -1, D3 antag 6 and ERG-DNA inh 0%.
Screening CCCc1ccc(C(C)NC(=S)NCc2ccc(F)cc2)cc1 (stereo unspecified) returned D1 antagonist -1, D3 ag 6, D1 potentiator -5, D1 ag 80*, D3 antag -12 and ERG-DNA inh 12%.
Screening Cc1ccc(NC(=O)C2CCN(S(=O)(=O)c3ccc4c(c3)NC(=O)C(C)S4)CC2)c(C)c1 (stereo unspecified) returned D1 antagonist -40*, D3 ag 4, D1 potentiator 1, D1 ag 8, D3 antag 5 and ERG-DNA inh 66%.
For O=C(Nc1cccc(S(=O)(=O)NC2=NCCCCC2)c1)c1cc(-c2ccccc2Cl)nc2ccccc12 the results were D1 antagonist -36*, D3 ag 5, D1 potentiator -10, D1 ag 5, D3 antag 14 and ERG-DNA inh -9%.
`CCc1nc2c(OCCC3CCCCC3)cccn2c1N(C)C(=O)c1cccs1` gave D3 ag -20 and D3 antag -101*.
N=c1ccn(Cc2ccc([N+](=O)[O-])cc2)cc1 was read as D1 antagonist 7, D3 ag -18, D1 potentiator 0, D1 ag 3, D3 antag -7 and ERG-DNA inh -8%.
`NC(=O)c1cccc(-c2ccnc3c2CC(C(=O)NCc2ccco2)O3)c1` (stereo unspecified) gave D3 ag -2 and D3 antag inconclusive.
For O=C(NCc1ccccc1Cl)c1ccc2c(c1)NC(=O)C(CS(=O)(=O)Cc1ccc(F)cc1Cl)N2 (stereo unspecified) the results were D1 antagonist -20, D3 ag 47*, D1 potentiator 0, D1 ag -3 and ERG-DNA inh 6%.
Screening COc1cc(CN2CCCC(C(=O)N3CCc4ccccc4C3)C2)cc(OC)c1OC (stereo unspecified) returned D1 antagonist -14, D3 ag -17, D1 potentiator -3, D1 ag 6, D3 antag -70* and ERG-DNA inh -4%.
For CCO[C@H]1OC(C(=O)NC2CC2)=C[C@@H](c2c[nH]c3ccccc23)[C@@H]1CCCO the results were D1 antagonist -28, D3 ag 2, D1 potentiator 8, D1 ag 2, D3 antag 27 and ERG-DNA inh 3%.
`NC(=O)c1cc2ccccc2oc1=NCc1ccccc1` gave D1 antagonist 11, D3 ag -1, D1 potentiator -1, D1 ag -1, D3 antag -5 and ERG-DNA inh -16%.
Cc1ccc(-c2nc(S(=O)(=O)c3ccc(C)cc3)c(SCC(=O)Nc3ccc(F)cc3)o2)cc1 was read as D1 antagonist -61*, D3 ag 2, D1 potentiator 0, D1 ag 3 and ERG-DNA inh -1%.
O=C1c2ccccc2OC2(C=Cc3ccccc3O2)N1Cc1ccccc1 (stereo unspecified) was read as D1 antagonist -2, D3 ag -13, D1 potentiator -3, D1 ag 4, D3 antag 10 and ERG-DNA inh -2%.
For OCC1CCN(Cc2nc(Cc3ccccc3Cl)no2)CC1 the results were D1 antagonist -4, D3 ag 3, D1 potentiator -4, D1 ag 1, D3 antag 0 and ERG-DNA inh 5%.
For O=C(NCCCN1CCN(c2ccccc2F)CC1)c1cc2c(s1)-c1ccccc1OC2 the results were D1 antagonist -46*, D3 ag 1, D1 potentiator -7, D1 ag 5 and ERG-DNA inh -4%.
For O=C(NCCc1ccccn1)c1ccc(OC2CCN(Cc3ccccn3)CC2)cc1 the results were D1 antagonist 0, D3 ag -5, D1 potentiator -3, D1 ag 5, D3 antag -6 and ERG-DNA inh 3%.
Screening CCC/C=C(\CCC)C(NC(=O)c1ccc(C(=O)OC)cc1)c1ccc(C(=O)OC)cc1 (stereo unspecified) returned D3 ag -14, D3 antag -1 and ERG-DNA inh -5%.
`CC(C)c1ccc(NC(=S)N2CCCC(c3ccc(F)cc3)=N2)cc1` gave D1 antagonist 8, D3 ag -3, D1 potentiator -1, D1 ag 4, D3 antag -14 and ERG-DNA inh 11%.
`Cc1cccc(NC(=O)CNC(=O)c2cc(C3CC3)nn2-c2ccccc2)c1C` gave D1 antagonist 32, D3 ag -21, D1 potentiator 8, D1 ag 5, D3 antag -10 and ERG-DNA inh 6%.
For CCOc1ccc(C(=O)NCC(=O)OCC(=O)N(C)CC(=O)Nc2ccccc2CC)cc1OCC the results were D3 ag 4, D3 antag 28 and ERG-DNA inh 24%.
For Cc1ccc(C)c(-n2c(-c3ccc(Br)cc3)csc2=NC(=O)c2ccccc2F)c1 the results were D1 antagonist -42*, D3 ag 2, D1 potentiator 12, D1 ag 8, D3 antag 7 and ERG-DNA inh -3%.
`Cc1ccc(C)c(N)c1` gave D3 ag -9, D1 potentiator 5, D1 ag 2, D3 antag -1 and ERG-DNA inh -4%.
Screening COc1cc(/C=C/c2ccc3cccc(O)c3n2)cc(Br)c1OC returned D1 antagonist -16, D3 ag -18, D1 potentiator 2, D1 ag 2, D3 antag -55* and ERG-DNA inh -2%.
Screening COc1ccc(CCN2CCC(CNC(=O)c3cnn(-c4ccc(C)cc4)c3C3CCN(C(=O)OC(C)(C)C)CC3)CC2)cc1 returned D1 antagonist -29, D3 ag -29, D1 potentiator -7, D1 ag 58* and ERG-DNA inh 2%.
For CCNc1nc(N)c(C(=O)c2ccc(Cl)s2)s1 the results were D1 antagonist 4, D3 ag -2, D1 potentiator -4, D1 ag 1, D3 antag -51* and ERG-DNA inh -13%.
